High-throughput results (PubChem BioAssay)
TDP1 cell CPT = DT40-hTDP1 cell growth loss with CPT; chicken DT40 Tdp1-/-;hTDP1 cells + 20 nM CPT, ATP luminescence, 48 h; Potency, µM (highest dose often 46.2 µM), usual class: inhibitors; actives 12% (n = 420,000); AID 686979; also: nearly all actives have a fitted effect of over 55% in size
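Chicken DT40 Tdp1-/- cells complemented with human TDP1, 400 cells/well, exposed to compounds plus 20 nM camptothecin for at least 48 h at 37 C; viability read as ATP content by CellTiter-Glo luminescence.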
DT40 TDP1 no CPT = qHTS for Inhibitors of human tyrosyl-DNA phosphodiesterase 1 (TDP1): qHTS in cells in absence of CPT. DT40 Tdp1-/- hTDP1 cells, no CPT, ATP luminescence, 48 h. Potency, µM (series often up to 46.2 µM), hits mostly inhibitors. actives 15% (n = 420,000). AID 686978, 2013; also: nearly all actives have a fitted effect of over 55% in size
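Readout: luminescence from CellTiter-Glo after 30 min in the dark at RT. Cells: DT40 Tdp1-/- with stable hTDP1, 400/well. Exposure: compounds alone, ≥48 hr, 37 °C.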
HT1080 IDH1KD tx = toxicity to HT-1080 IDH1 knockdown cells (counter line). AID 686971. Potency, µM (series often up to 46.1 µM), hits mostly cytotoxic. HT-1080 IDH1 knockdown viability, ATP luminescence, 48 h. actives 2% (n = 360,000)
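Knockdown cells (IDH1KD HT-1080) received compounds 2 h after plating at 750 cells/well and were kept 48 h at 37 °C in 5% FBS RPMI. A CellTiter-Glo luminescence read gave % activity for curve fitting.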
HT1080-NT tox = kills 2HG-producing HT-1080-NT fibrosarcoma cells; HT-1080-NT fibrosarcoma viability, CellTiter-Glo ATP luminescence, 48 h; Potency, µM (titrated, usually from 46.1 µM), hits mostly cytotoxic; actives 1.6% (n = 360,000); AID 686970;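 also: NT is the 2HG producing partner of a matched IDH1 knockdown line; nearly all actives have a fitted effect of over 55% in size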
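HT-1080-NT fibrosarcoma cells (2HG-overproducing), 750 cells/well in RPMI with 5% FBS, dosed after 2 h and incubated 48 h at 37C. CellTiter-Glo luminescence normalized to DMSO and no-cell wells; concentration-response curves fitted and classed.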
KB-V1 cytotox = kills drug-selected multidrug resistant KB-V1 cells; KB-V1 MDR cells viability, CellTiter-Glo, 72 h; Potency, µM (doses to about 46.1 µM), actives largely listed as cytotoxic; actives 3.4% (n = 400,000); AID 1347076; also: nearly all actives have a fitted effect of over 60% in size
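KB-V1, DMEM (no phenol red) + 10% FBS; cpd pin-transferred, titration series; 72 h, 37 degrees C; CellTiter-Glo, luminescence. Data normalized, curve-fit.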
KB-3-1 tox = kills parental KB-3-1 adenocarcinoma cells; KB-3-1 viability, CellTiter-Glo ATP luminescence, 72 h; Potency, µM (doses to about 46.1 µM), actives largely listed as cytotoxic; actives 1.4% (n = 400,000); AID 1347075; also: nearly all actives have a fitted effect of over 60% in size
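Parental KB-3-1 adenocarcinoma cells in phenol-red-free DMEM with 10% FBS were pin-treated with compounds at several concentrations, incubated 72 h at 37 °C, and viability read by CellTiter-Glo luminescence; concentration-effect curves were fitted after normalization.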
A number is an active result; 0 = inactive; ? = inconclusive; - = no result shown; [ ] = another dose, or the depositor's remark. Most compounds without a hit are left out; they make up all but 19% or so of the library. Calls follow the shape of the dose curve; as a rule, active = well fitted curve in the direction sought with a large enough effect; inconclusive = small, poorly fitted or top-dose-only effect, or another doubt; inactive = no such curve, though single readings can be large; an effect the other way counts as inactive or inconclusive.

SMILES	TDP1 cell CPT	DT40 TDP1 no CPT	HT1080 IDH1KD tx	HT1080-NT tox	KB-V1 cytotox	KB-3-1 tox
O=C(NCc1cccc(C(F)(F)F)c1)c1csc([C@@H]2C[C@H](O)[C@@H](CO)O2)n1	0	0	0	0	0	0
Cc1ccc(Nc2nc(Nc3ccc(Cl)cc3)nc(N3CCOCC3)n2)cc1	11.2µM	17.8µM	-	-	0	0
COc1ccc(S(=O)(=O)NCC(c2cccnc2)N2CCN(c3ccc(F)cc3)CC2)cc1C (stereo not drawn)	14.6µM	16.4µM	0	0	0	?
C[C@@H](c1ccccc1)N1Cc2ccccc2Oc2cc(Br)ccc2S1(=O)=O	?	0	0	0	0	?
O=C(Nc1ccc(S(=O)(=O)N2CCc3ccccc32)cc1)c1ccc2c(c1)OCO2	?	?	?	?	5.2µM	0
COc1ccc(CNC(=O)CCNC(=O)C2CCN(S(=O)(=O)c3ccc(OC)cc3)CC2)cc1	0	0	0	0	0	0
NS(=O)(=O)c1ccc(CCNC(=O)c2cnc(Cl)c(Cl)c2)cc1	0	0	0	0	0	0
O=C(Nc1cc(OC(=O)C(F)(F)F)c2nonc2c1OC(=O)C(F)(F)F)C(F)(F)F	10µM	11µM	-	-	0	?
Cc1ccc(C(=O)O/N=C(\N)Cc2cccs2)c(Cl)c1	?	0	0	?	0	0
O=C1Nc2ccc(Br)cc2C1(O)c1ccccc1 (stereo not drawn)	0	0	0	0	0	0
O=C(Nc1ccccc1F)c1cc(S(=O)(=O)N2CCOCC2)ccc1N1CCOCC1	0	0	0	0	0	0
CCCc1cc(NC(=O)COC(=O)c2ccc(O)cc2O)n(-c2ccccc2)n1	?	?	0	0	?	0
Cc1ccc(C(c2sc3nc(-c4ccco4)nn3c2O)N2CCN(c3ccc(F)cc3)CC2)cc1 (stereo not drawn)	0	0	-	-	0	0
C/C(=N\NC(=O)c1ccccc1C)c1ccc(NC(=O)c2cccs2)cc1	?	?	0	0	5.8µM	0
COc1ccc(-c2noc(CNC(=O)c3ccccc3Br)n2)cc1	0	0	-	-	-	-
CC(=O)c1sc(NC(=O)c2cc3c(C)nn(-c4ccccc4)c3s2)nc1C	0	0	0	0	0	0
O=C(CSc1nnc(CN2CCCC2)n1-c1ccccc1)c1ccc2c(c1)OCO2	?	16.4µM	0	0	0	0
O=S1(=O)N[C@@H](Cc2ccccc2)COc2cccc(N3CCC[C@H]3CO)c21	?	?	0	0	?	0
Cc1cccc(C(=O)NC(=S)NNC(=O)c2cccs2)c1	0	?	?	0	?	0
COc1ccc(NS(=O)(=O)c2ccc(OC)c(N(C)S(=O)(=O)c3ccc(Cl)cc3)c2)cc1	10.3µM	6.51µM	?	14.1µM	?	0
Cc1cc(-c2ccnc(-n3ncc(C(=O)NCC4COCCO4)c3C3CC3)n2)c(C)s1 (stereo not drawn)	9.2µM	6.5µM	-	-	-	-
CCOc1ccc(CCNC(=O)c2c(C)oc3ncn(CC(C)C)c(=O)c23)cc1	?	?	-	-	0	0
CC(N)c1csc(NC(=O)Nc2cccc(C(F)(F)F)c2)n1 (stereo not drawn)	?	?	23.1µM	18.4µM	0	0
CN(C)c1ccc(CC2C(=O)Nc3ccccc32)cc1 (stereo not drawn)	?	?	0	0	0	0
COc1ccc(C)cc1NC(=O)CN1CCN(S(=O)(=O)c2ccc(C(C)C)cc2)CC1	?	16.4µM	0	0	?	0
SMILES	TDP1 cell CPT	DT40 TDP1 no CPT	HT1080 IDH1KD tx	HT1080-NT tox	KB-V1 cytotox	KB-3-1 tox
COC(=O)c1cnc(Nc2nc(C(N)Cc3ccc(Cl)cc3)cs2)nc1C(F)(F)F (stereo not drawn)	?	23µM	?	?	0	?
Cc1cc(OCC(=O)Nc2ccccc2C(N)=O)c2c(C)cc(=O)oc2c1	?	23µM	0	0	?	0
O=C(CCC1N=C2c3ccccc3N=C(SCc3ccccc3F)N2C1=O)NCc1ccccc1 (stereo not drawn)	?	18µM	-	-	0	0
Cc1ccc(C=Nc2ccccc2C(N)=O)s1	4.1µM	3.7µM	3.3µM	5.2µM	0	23µM
CCOc1ccc(/C=C/C(=O)OC(C)C(=O)NC2CCCCC2C)cc1OC (stereo not drawn)	0	?	0	0	?	0
COc1ccc(C)cc1NC(=O)CSc1nnnn1Cc1ccccc1	?	?	0	0	0	0
COc1cc(-c2nc3sccn3c2Nc2cccc(C)c2)ccc1O	?	16µM	-	-	-	-
CC(OC(=O)c1n[nH]c2ccccc12)C(=O)Nc1ccccc1[N+](=O)[O-] (stereo not drawn)	?	15µM	0	0	0	0
CCOC(=O)c1c(C)[nH]c(C)c1S(=O)(=O)N1CCCC(C(=O)N2CCN(c3cc(C)ccc3C)CC2)C1 (stereo not drawn)	?	?	-	-	0	0
Cc1ccc(C)c(NC(=O)CSc2nc3nccnc3c(=O)n2CCc2c[nH]c3ccccc23)c1	11.6µM	11.6µM	-	-	-	-
COC(=O)c1cnc(Nc2nc(C(N)Cc3ccc(OC)cc3)cs2)nc1C(F)(F)F (stereo not drawn)	?	?	?	23µM	0	0
COc1ccc(-c2nc3cc(C)c(Br)c(C)n3c2CC2CCCCC2)cc1OC	0	?	?	?	0	0
O=[N+]([O-])c1ccc(Oc2ccc(F)cc2)c2ccncc12	0	?	0[9.24 µM]	?	0	0
CC(=N\Nc1ccc(Cl)cc1)/C(=N/O)C(=O)Nc1ccccc1	0	0	0[9.24 µM]	0	0	0
N#C/C(=C(/O)c1cccs1)c1nc2ccccc2[nH]1	?	0	0	0	?	0
CC1CCCN(CCC(=O)c2ccccc2)C1 (stereo not drawn)	4.61µM	10.3µM	0	0	0	0
CCOc1ccccc1NC(=O)c1c(NCc2cccs2)sc2c1CCCCC2	?	21µM	-	-	0	0
NC(Cc1ccccc1)c1csc(Nc2ccc(C(F)(F)F)cn2)n1 (stereo not drawn)	20.6µM	20.6µM	?	?	?	?
O=C(Cn1c(=O)n(Cc2ccc3c(c2)OCO3)c(=O)c2oc3ccccc3c21)Nc1ccccc1	0	0	-	-	-	-
O=C(Nc1ccccc1)c1cc(C2CCCN(C(=O)c3ccc4c(c3)CCO4)C2)on1 (stereo not drawn)	0	0	0	0	0	0
Cc1c(C(=O)NCC2(N3CCCCC3)CCCC2)cnn1-c1nccc(-c2ccccc2F)n1	0[9.04 µM]	0	-	-	-	-
CC(=O)c1ccc(NC(=O)CSC2=Nc3ccccc3N=C(c3ccc(F)cc3)C2)cc1	16.4µM	9.2µM	-	-	0	0
COc1ccc(S(=O)(=O)NCC(c2ccco2)N2CCN(c3ccc(F)cc3)CC2)cc1C (stereo not drawn)	16.4µM	23.1µM	-	-	-	-
CN(C(=O)NCc1noc2ccccc12)c1cccc(Cl)c1	0	0	-	-	0	0
